Test results from PMC7862700, “An all-to-all approach to the identification of sequence-specific readers for epigenetic DNA modifications on cytosine”.

Experiments:
Experiment in all cases: DAPPL (digital affinity profiling via proximity ligation, sequencing); 10 mM Tris-HCl pH 7.5, 50 mM NaCl, 1 mM DTT, 4% glycerol, room temperature, 30 min; GST-TFs on glutathione beads, 16-mer random dsDNA library, 0.1% formaldehyde crosslink after washing; high values mean tight binding
Details in all cases: protein: recombinant; tags: N-terminal GST; dsDNA, one strand shown
FLI1 = biological target: T1, FLI1 (Homo sapiens, UniProt Q01543 1-452)
T1 sequence: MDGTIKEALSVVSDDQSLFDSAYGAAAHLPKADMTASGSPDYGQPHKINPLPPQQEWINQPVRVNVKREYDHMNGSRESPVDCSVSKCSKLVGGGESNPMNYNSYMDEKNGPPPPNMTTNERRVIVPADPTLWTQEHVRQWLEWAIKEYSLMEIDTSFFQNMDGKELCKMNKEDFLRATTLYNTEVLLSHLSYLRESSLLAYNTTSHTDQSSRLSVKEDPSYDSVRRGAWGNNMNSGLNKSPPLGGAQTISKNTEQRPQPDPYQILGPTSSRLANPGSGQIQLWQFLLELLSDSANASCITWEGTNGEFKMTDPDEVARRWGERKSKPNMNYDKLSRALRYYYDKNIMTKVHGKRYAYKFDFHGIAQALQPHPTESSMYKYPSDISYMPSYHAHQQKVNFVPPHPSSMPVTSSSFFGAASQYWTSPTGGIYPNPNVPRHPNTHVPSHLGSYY
Procedure, shortened: (§1)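 After expression in yeast as GST fusions, human transcription factors were bound to glutathione beads, DNA-barcoded and mixed with a tag-only sample. The pools were incubated with 200 nmole of a 16-mer random double-stranded DNA library in Tris/NaCl/DTT/glycerol buffer (30 min, room temperature), washed and crosslinked with 0.1% formaldehyde. Proximity ligation with BsaI/T4 ligase ran for 1 h at 37 °C, before PCR amplification and sequencing on an Illumina NextSeq500. Binding signal is a hexamer's read frequency for a factor divided by its frequency for the tag-only sample.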

ELK1 = biological target: T2, ELK1 (Homo sapiens, UniProt P19419 1-428)
T2 sequence: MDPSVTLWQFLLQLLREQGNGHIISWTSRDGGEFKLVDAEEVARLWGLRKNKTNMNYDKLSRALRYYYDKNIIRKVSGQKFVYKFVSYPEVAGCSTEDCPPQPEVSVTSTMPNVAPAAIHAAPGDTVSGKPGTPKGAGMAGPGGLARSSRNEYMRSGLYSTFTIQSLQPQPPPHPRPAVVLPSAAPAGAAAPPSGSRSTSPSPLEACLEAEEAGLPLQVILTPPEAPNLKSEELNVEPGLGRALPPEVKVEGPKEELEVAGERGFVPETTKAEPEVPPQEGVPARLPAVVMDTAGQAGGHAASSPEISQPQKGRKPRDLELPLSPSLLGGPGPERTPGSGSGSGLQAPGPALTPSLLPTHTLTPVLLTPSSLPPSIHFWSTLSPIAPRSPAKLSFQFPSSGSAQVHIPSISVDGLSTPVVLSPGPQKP
Procedure, shortened: as §1

GABPA = biological target: T3, GABPA (Homo sapiens, UniProt Q06546 1-454)
T3 sequence: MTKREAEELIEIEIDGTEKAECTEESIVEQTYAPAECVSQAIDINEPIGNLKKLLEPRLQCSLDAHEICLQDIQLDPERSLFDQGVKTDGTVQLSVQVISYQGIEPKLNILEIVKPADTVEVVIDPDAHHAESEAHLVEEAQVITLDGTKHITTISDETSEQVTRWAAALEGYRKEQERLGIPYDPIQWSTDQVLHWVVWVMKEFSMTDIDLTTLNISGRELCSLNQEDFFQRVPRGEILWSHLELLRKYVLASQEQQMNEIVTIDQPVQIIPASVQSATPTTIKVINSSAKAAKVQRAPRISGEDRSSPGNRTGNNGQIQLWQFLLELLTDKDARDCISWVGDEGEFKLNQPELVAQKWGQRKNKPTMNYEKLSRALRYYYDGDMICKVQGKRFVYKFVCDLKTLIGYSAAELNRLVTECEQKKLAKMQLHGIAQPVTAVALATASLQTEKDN
Procedure, shortened: as §1

ERG = biological target: T4, ERG (Homo sapiens, UniProt P11308 1-479)
T4 sequence: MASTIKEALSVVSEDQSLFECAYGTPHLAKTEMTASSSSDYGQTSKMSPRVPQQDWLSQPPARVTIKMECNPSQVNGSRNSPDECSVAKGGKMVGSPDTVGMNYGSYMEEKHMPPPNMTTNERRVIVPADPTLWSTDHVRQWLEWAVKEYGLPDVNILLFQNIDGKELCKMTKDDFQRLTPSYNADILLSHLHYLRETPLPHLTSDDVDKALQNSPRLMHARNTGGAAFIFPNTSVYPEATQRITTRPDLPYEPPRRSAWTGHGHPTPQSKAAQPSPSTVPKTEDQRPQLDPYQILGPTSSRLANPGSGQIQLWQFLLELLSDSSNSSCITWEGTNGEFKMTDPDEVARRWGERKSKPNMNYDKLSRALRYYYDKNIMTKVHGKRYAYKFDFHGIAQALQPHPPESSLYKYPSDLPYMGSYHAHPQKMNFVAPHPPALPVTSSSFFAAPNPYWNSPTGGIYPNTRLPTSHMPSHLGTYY
Procedure, shortened: as §1

EHF = biological target: T5, EHF (Homo sapiens, UniProt Q9NZC4 1-300)
T5 sequence: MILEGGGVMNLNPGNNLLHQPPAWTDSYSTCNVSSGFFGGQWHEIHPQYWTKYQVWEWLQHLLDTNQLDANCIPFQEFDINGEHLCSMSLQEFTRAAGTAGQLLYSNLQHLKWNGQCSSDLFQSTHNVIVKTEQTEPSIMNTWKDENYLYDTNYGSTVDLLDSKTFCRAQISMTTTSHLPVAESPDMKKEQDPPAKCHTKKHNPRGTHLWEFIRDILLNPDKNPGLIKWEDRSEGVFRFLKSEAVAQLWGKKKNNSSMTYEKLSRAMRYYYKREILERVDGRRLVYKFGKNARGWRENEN
Procedure, shortened: as §1

SPI1 = SPI1 (Homo sapiens, UniProt P17947 1-270)
Procedure, shortened: as §1

SPIB = SPIB (Homo sapiens, UniProt Q01892 1-262)
Procedure, shortened: as §1

ELK3 = biological target: T6, ELK3 (Homo sapiens, UniProt P41970 1-407)
T6 sequence: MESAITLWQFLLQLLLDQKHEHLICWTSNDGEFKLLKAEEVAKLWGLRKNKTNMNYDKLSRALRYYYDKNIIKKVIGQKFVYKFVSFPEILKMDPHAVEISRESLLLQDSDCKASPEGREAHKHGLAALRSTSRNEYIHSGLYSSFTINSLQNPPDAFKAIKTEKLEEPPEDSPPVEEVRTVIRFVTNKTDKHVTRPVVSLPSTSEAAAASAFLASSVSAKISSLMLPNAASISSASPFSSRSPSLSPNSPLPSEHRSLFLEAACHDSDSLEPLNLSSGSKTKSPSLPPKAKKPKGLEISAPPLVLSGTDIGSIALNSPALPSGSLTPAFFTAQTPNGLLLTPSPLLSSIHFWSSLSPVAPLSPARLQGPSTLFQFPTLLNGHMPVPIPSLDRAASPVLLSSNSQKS
Procedure, shortened: as §1

FEV = biological target: T7, FEV (Homo sapiens, UniProt Q99581 1-238)
T7 sequence: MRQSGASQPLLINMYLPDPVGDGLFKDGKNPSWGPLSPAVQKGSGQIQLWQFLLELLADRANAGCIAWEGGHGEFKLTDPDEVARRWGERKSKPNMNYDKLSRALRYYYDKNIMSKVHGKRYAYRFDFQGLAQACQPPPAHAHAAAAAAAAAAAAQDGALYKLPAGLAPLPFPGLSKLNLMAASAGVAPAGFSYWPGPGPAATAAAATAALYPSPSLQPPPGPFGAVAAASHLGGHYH
Procedure, shortened: as §1

ETV5 = ETV5 (Homo sapiens, UniProt P41161 1-510)
Procedure, shortened: as §1

SPIC = biological target: T8, SPIC (Homo sapiens, UniProt Q8N5J4 1-248)
T8 sequence: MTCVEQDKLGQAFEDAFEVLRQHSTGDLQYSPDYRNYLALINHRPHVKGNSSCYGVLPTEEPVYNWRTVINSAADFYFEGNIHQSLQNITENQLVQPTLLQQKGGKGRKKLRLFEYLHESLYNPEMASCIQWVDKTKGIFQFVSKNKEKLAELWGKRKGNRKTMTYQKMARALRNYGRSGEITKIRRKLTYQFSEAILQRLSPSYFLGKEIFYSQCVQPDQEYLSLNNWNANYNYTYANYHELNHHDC
Procedure, shortened: as §1

ELF4 = ELF4 (Homo sapiens, UniProt Q99607 1-663)
Procedure, shortened: as §1

ELK4 = biological target: T9, ELK4 (Homo sapiens, UniProt P28324-2 1-405)
T9 sequence: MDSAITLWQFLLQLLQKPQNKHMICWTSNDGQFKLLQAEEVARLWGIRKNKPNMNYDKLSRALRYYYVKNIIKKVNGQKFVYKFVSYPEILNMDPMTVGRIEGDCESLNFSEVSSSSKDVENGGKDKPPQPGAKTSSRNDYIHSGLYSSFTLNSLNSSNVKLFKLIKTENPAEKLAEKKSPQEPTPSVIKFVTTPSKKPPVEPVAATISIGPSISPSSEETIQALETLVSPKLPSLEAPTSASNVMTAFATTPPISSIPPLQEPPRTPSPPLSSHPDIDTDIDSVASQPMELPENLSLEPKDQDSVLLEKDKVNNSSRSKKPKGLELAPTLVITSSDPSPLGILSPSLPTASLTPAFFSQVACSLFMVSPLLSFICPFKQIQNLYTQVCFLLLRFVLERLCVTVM
Procedure, shortened: as §1

ETV2 = biological target: T10, ETV2 (Homo sapiens, UniProt O00321 1-342)
T10 sequence: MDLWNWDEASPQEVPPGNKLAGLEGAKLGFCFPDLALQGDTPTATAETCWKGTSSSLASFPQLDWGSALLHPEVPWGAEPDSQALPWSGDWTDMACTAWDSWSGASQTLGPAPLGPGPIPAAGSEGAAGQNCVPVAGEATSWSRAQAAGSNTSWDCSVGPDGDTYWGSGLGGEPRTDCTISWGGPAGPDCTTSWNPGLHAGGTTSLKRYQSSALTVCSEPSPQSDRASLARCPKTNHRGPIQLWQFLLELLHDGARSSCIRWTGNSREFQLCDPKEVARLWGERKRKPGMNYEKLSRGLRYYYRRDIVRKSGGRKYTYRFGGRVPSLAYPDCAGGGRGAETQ
Procedure, shortened: as §1

ELF3 = biological target: T11, ELF3 (Homo sapiens, UniProt P78545 1-371)
T11 sequence: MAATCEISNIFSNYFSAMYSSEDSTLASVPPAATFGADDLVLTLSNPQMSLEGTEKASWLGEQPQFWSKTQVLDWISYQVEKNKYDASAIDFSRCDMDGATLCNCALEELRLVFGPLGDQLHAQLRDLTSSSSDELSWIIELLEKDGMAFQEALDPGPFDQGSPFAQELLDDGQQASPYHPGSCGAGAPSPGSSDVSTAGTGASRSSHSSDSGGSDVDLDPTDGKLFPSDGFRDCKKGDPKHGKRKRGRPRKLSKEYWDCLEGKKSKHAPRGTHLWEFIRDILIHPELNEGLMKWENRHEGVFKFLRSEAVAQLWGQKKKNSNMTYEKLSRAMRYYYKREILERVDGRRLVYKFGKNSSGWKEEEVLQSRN
Procedure, shortened: as §1

CRX = CRX (Homo sapiens, UniProt O43186 1-299)
Procedure, shortened: as §1

ETV1 = ETV1 (Homo sapiens, UniProt P50549 1-477)
Procedure, shortened: as §1

ELF1 = ELF1 (Homo sapiens, UniProt P32519 1-619)
Procedure, shortened: as §1

Sequence of SPIB (Q01892 whole entry): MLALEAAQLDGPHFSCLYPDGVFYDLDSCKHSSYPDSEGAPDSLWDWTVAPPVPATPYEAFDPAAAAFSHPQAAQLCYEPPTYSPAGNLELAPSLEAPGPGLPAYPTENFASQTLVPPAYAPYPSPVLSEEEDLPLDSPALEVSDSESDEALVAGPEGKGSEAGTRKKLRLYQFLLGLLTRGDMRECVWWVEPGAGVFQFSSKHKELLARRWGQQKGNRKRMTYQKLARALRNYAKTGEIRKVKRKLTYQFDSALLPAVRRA
Sequence of ELF4 (Q99607 whole entry): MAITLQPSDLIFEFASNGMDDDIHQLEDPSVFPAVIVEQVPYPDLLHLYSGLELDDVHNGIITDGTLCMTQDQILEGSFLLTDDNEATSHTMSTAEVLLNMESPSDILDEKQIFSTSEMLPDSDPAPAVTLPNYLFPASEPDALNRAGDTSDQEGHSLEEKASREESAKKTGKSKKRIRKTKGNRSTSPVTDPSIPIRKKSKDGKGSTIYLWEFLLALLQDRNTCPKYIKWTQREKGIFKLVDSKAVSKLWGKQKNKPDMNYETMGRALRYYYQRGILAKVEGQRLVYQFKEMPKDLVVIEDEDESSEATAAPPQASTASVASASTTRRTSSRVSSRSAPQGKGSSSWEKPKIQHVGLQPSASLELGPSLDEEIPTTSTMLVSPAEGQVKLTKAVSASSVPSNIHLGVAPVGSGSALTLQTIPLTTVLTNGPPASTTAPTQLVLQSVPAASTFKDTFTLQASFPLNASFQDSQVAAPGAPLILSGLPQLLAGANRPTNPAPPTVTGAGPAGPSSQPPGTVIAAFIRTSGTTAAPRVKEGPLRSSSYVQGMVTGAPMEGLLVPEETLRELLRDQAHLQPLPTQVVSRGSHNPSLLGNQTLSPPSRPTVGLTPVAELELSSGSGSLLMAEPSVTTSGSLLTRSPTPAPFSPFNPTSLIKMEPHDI
Sequence of ETV5 (P41161 whole entry): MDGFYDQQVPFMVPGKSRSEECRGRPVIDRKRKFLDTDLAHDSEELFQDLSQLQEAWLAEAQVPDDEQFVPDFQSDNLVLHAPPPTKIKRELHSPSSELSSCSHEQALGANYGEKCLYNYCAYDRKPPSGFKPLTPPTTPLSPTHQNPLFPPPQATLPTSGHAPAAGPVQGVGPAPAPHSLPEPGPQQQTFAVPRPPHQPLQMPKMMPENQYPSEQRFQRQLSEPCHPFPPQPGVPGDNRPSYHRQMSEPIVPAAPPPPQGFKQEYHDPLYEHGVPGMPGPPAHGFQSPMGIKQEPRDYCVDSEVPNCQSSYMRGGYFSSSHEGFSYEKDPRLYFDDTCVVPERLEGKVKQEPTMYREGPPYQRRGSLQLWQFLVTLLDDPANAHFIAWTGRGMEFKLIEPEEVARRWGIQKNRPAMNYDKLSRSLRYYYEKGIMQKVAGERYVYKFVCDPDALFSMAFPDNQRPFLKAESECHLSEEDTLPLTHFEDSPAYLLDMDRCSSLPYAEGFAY
Sequence of ETV1 (P50549 whole entry): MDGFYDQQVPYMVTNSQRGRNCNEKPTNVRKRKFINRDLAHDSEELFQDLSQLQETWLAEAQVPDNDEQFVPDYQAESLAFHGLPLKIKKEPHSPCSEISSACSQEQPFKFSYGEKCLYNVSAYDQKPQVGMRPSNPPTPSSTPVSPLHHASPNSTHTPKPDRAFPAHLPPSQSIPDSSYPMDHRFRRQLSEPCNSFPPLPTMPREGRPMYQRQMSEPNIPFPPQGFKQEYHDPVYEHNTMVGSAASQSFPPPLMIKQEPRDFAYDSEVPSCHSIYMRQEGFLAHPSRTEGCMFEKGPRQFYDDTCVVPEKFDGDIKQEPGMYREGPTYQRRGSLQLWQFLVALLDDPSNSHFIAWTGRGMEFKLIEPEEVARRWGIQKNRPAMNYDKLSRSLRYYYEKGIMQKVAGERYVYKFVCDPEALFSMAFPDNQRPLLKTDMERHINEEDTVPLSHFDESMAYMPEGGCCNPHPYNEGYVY
Sequence of CRX (O43186 whole entry): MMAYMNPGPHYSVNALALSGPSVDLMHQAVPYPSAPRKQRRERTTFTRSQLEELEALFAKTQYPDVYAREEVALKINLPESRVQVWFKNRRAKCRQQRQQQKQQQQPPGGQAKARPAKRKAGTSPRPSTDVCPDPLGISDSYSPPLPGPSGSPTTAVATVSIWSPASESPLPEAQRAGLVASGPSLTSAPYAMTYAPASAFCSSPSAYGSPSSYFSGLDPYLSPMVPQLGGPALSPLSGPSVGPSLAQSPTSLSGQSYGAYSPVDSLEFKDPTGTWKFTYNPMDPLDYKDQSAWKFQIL
Sequence of ELF1 (P32519 whole entry): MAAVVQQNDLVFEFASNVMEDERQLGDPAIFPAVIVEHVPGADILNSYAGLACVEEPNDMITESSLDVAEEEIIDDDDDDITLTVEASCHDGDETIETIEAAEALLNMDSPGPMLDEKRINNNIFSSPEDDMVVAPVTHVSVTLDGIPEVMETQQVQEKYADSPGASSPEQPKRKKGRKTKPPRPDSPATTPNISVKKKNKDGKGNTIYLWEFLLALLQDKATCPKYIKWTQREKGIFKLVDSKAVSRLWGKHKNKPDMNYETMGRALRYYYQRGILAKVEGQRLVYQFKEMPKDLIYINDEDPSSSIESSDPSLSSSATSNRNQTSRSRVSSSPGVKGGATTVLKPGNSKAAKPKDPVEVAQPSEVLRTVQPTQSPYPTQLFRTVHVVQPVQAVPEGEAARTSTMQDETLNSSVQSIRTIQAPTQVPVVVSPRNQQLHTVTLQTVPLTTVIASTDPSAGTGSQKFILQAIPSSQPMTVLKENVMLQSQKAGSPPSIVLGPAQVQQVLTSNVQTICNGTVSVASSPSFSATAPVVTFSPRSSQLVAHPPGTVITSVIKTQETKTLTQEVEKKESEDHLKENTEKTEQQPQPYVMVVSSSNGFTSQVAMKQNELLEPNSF

Sequence | binding signal (FLI1) | binding signal (ELK1) | binding signal (GABPA) | binding signal (ERG) | binding signal (EHF) | binding signal (SPI1) | binding signal (SPIB) | binding signal (ELK3) | binding signal (FEV) | binding signal (ETV5) | binding signal (SPIC) | binding signal (ELF4) | binding signal (ELK4) | binding signal (ETV2) | binding signal (ELF3) | binding signal (CRX) | binding signal (ETV1) | binding signal (ELF1)
TAGCGG | 1.14 fold enrichment (6-mer frequency, TF over GST control) | 1.1 fold enrichment (6-mer frequency, TF over GST control) | 1.06 fold enrichment (6-mer frequency, TF over GST control) | 1.16 fold enrichment (6-mer frequency, TF over GST control) | 1.24 fold enrichment (6-mer frequency, TF over GST control) | 1.23 fold enrichment (6-mer frequency, TF over GST control) | 1.17 fold enrichment (6-mer frequency, TF over GST control) | 1.08 fold enrichment (6-mer frequency, TF over GST control) | 1.12 fold enrichment (6-mer frequency, TF over GST control) | 1.13 fold enrichment (6-mer frequency, TF over GST control) | 1.04 fold enrichment (6-mer frequency, TF over GST control) | 1 fold enrichment (6-mer frequency, TF over GST control) | 1.06 fold enrichment (6-mer frequency, TF over GST control) | 1.19 fold enrichment (6-mer frequency, TF over GST control) | 1.02 fold enrichment (6-mer frequency, TF over GST control) | 1.26 fold enrichment (6-mer frequency, TF over GST control) | 1.05 fold enrichment (6-mer frequency, TF over GST control) | –
CAATAG | 1.07 fold enrichment (6-mer frequency, TF over GST control) | 1.07 fold enrichment (6-mer frequency, TF over GST control) | 1.22 fold enrichment (6-mer frequency, TF over GST control) | 1.04 fold enrichment (6-mer frequency, TF over GST control) | 1.13 fold enrichment (6-mer frequency, TF over GST control) | 1.04 fold enrichment (6-mer frequency, TF over GST control) | 1.08 fold enrichment (6-mer frequency, TF over GST control) | 1.13 fold enrichment (6-mer frequency, TF over GST control) | – | 1.11 fold enrichment (6-mer frequency, TF over GST control) | 1.07 fold enrichment (6-mer frequency, TF over GST control) | 1.09 fold enrichment (6-mer frequency, TF over GST control) | 1.15 fold enrichment (6-mer frequency, TF over GST control) | 1.01 fold enrichment (6-mer frequency, TF over GST control) | 1.2 fold enrichment (6-mer frequency, TF over GST control) | – | 1.02 fold enrichment (6-mer frequency, TF over GST control) | 1.07 fold enrichment (6-mer frequency, TF over GST control)
GGCTTG | 1.12 fold enrichment (6-mer frequency, TF over GST control) | 1.04 fold enrichment (6-mer frequency, TF over GST control) | 1.04 fold enrichment (6-mer frequency, TF over GST control) | 1.09 fold enrichment (6-mer frequency, TF over GST control) | – | 1.02 fold enrichment (6-mer frequency, TF over GST control) | 1.06 fold enrichment (6-mer frequency, TF over GST control) | – | 1.01 fold enrichment (6-mer frequency, TF over GST control) | 1.01 fold enrichment (6-mer frequency, TF over GST control) | 1.12 fold enrichment (6-mer frequency, TF over GST control) | 1.07 fold enrichment (6-mer frequency, TF over GST control) | 1.12 fold enrichment (6-mer frequency, TF over GST control) | 1.01 fold enrichment (6-mer frequency, TF over GST control) | 1.11 fold enrichment (6-mer frequency, TF over GST control) | 1.06 fold enrichment (6-mer frequency, TF over GST control) | 1.08 fold enrichment (6-mer frequency, TF over GST control) | –
